In PubChem BioAssay (NCI):
The panel holds about 83,000 compounds, 20% with a hit somewhere; the sample as a whole holds those more often.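 Compound tested at a single concentration for 48 hours in 96-well plates; a percent growth value below 10 was scored as active.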 Unmarked numbers belong to inactive results. Activity calls are given as the source filed them.

Test system: LOX IMVI melanoma
Assay: NCI-60 one-dose screen, 48 h (100 = growth as untreated, 0 = no growth, -100 = all killed)
Conditions: 10 µM unless noted
Experimental: Growth inhibition of the LOX IMVI human tumor cell line is measured as a screen for anti-cancer activity. Cells are grown in 96 well plates and exposed to the test compound for 48 hours. Compounds are tested at a single concentration, which is 10^-5 M for most compounds. The reported endpoint is percent growth (GI% or GIPRCNT), where numbers from 0 - 100% represent growth inhibition, and numbers from -100% - 0 represent cell death. For example, a value of 40 represents 60% growth inhibition. A value of 0 means no net growth occurred over the course of the experiment. A value of -40 indicates 40% of cells at the beginning of the experiment died by the end of the experiment. A value of -100 means all cells are dead at the end of the experiment.
NCI-60 Human Tumor Cell Lines Screen was performed using the standard one-dose NCI protocol, which is described in more detail at https://dtp.cancer.gov/discovery_development/nci-60/default.htm.
Compounds with GIPRCNT values below 10 were considered active. Activity score was based on GIPRCNT using the following formula: […]
Score is 0 for GIPRCNT values of 100 or above, 50 for GIPRCNT values of 0, and 100 for GIPRCNT values of -100.

Structure (SMILES)	growth
C[C@H]1[C@H](C)CC[C@]2(C(=O)OCCOCCOCC[P+](c3ccccc3)(c3ccccc3)c3ccccc3)CC[C@]3(C)C(=CC[C@@H]4[C@@]5(C)CC[C@H](OC(=O)C(Cl)Cl)C(C)(C)[C@@H]5CC[C@]43C)[C@H]12	-21.1% (active)
COC(=O)CCc1cc(O)c2c(c1)[C@@H](C(=O)OC)[C@H](c1ccc(O)c(O)c1)O2	63.4%
O=C(Nc1ccc(S(=O)(=O)NC2CCCCCC2)cc1)C(c1ccccc1)S(=O)(=O)c1ccc(F)cc1 (stereo not given)	5.06% (active)
O=C(CCCCCCCCC(=O)Nc1cccc(C2=NCCN2)c1)Nc1cccc(C2=NCCN2)c1	98.7%
Cc1cccc(C)c1NC(=O)CN(CC(C)C)CC(O)COc1ccccc1 (stereo not given)	95.3%
CCCCOc1nc2ccc(C)cc2cc1/C=C/C(=O)/C=C/c1ccc2c(c1)OCO2	77.3%
CCOC(=O)C1CCN(S(=O)(=O)/N=C2/NC(=O)NC2=C(Cl)Cl)CC1	-65% (active)
c1ccc(-c2n(Cc3ccc4ccccc4n3)cc[n+]2Cc2ccc3ccccc3n2)cc1	19.5%
CC(=O)OCC1OC(OC2C(COC(C)=O)OC(OCCC[S-])C(OC(C)=O)C2OC(C)=O)C(OC(C)=O)C(OC(C)=O)C1OC(C)=O.[Au+].c1ccc(CN2[CH-]N(Cc3ccccc3)C(c3ccccc3)=C2c2ccccc2)cc1 (stereo not given)	11.3%
C=C1C(=O)O[C@H]2[C@H]1CC/C(COC(=O)CCCCCCCC(=O)OC/C1=C/CC[C@@]3(C)O[C@H]3[C@H]3OC(=O)C(=C)[C@@H]3CC1)=C\CC[C@@]1(C)O[C@@H]21	-51.9% (active)
c1ccc2c3c([nH]c2c1)C(c1ccc(C2NCCc4c2[nH]c2ccccc42)cc1)NCC3 (stereo not given)	-94.6% (active)
Cc1cc(NC(=O)CNc2nc(Oc3ccc(F)cc3)nc(-c3ccc(F)cc3)n2)ccc1Cl	96.1%
C=C1C(=O)O[C@H]2[C@H]1CC/C(COC(=O)c1c[nH]c3ccccc13)=C\CC[C@@]1(C)O[C@@H]21	-94.8% (active)
O=C1Nc2ccc(Cl)cc2/C1=N/c1nc(-c2ccc(Cl)cc2)cs1	-7.47% (active)
O=C1NC(c2ccc(F)cc2)N=C2C(c3ccccc3)=NOC12 (stereo not given)	108%
CCOCc1nc2ccccc2c(=O)[nH]1	99.8%
COc1cc(/C=C/C(=O)c2ccc(NC(=O)CSc3nnc(-c4cc(OC)c(OC)c(OC)c4)n3-c3ccccc3)cc2)cc(OC)c1OC	-52.3% (active)
COc1ccc(-c2nnc(N3CCN(C(=O)CN4CCN(c5ccc(OC)cc5)CC4)CC3)nc2-c2ccc(OC)cc2)cc1	-63.3% (active)
Cc1cc(C)n(-c2nc(-c3cccs3)c(C#N)c(=O)[nH]2)n1	84.7%
C=C1C(=O)O[C@H]2[C@H]1CC/C(COC(=O)N1CCC[C@H]1C(=O)Nc1ccc(OC)c(C(N)=O)c1O)=C\CC[C@@]1(C)O[C@@H]21	43.4%

Structure (SMILES)	growth
CCCCn1c(=O)c(/C=C/C(=O)/C=C/c2ccc(OC)cc2)cc2cc(Cl)ccc21	9.25% (active)
Cc1cc(O)cc(O)c1N=NC1=NCCS1	97.2%
C#C[C@@]1(O)[C@@H](CO)O[C@@H](n2cnc3c(-c4ccccc4)ncnc32)[C@@H]1O	94.6%
CCO/C=N/S(=O)(=O)c1cc2c(cc1Cl)NC=NS2(=O)=O	98.4%
N#CC(C#N)=C1NC(c2ccccc2)=C(c2ccccc2)C(c2ccccc2Cl)=C1C#N	91.5%
CCOC(=O)c1c(C)nc2c(c1N)CC(=O)N2CCc1ccccc1	9.25% (active)
O=CN1N=C(c2ccc(F)cc2)CC1c1cccc(Nc2ccnc3cc(C(F)(F)F)ccc23)c1 (stereo not given)	40.2%
C=C(C)[C@@H]1CC[C@]2(C(=O)N3CCN(C)CC3)CC[C@]3(C)[C@H](CC[C@@H]4[C@@]5(C)C/C(=C/c6ccco6)C(=O)C(C)(C)[C@@H]5CC[C@]43C)[C@@H]12	30.1%
COc1ccc(N(C)c2nc(Cl)nc3ccn(C)c23)cc1	27.6%
Cc1c(O)c(=O)ccn1-c1nc2ccccc2s1	86.7%
O=C1C(Cl)=C(NCCCN(CCCNC2=C(Cl)C(=O)c3ccccc3C2=O)C2=C(Cl)C(=O)c3ccccc3C2=O)C(=O)c2ccccc21	10.8%
O=C1Nc2ccccc2C12C=C(c1ccccc1)Nc1c2c(-c2ccccc2)nn1-c1ccccc1 (stereo not given)	65.2%
O=C(NCc1ccccc1)c1ccc2c(c1)NC(=O)[C@@H]1CCCN21	91.2%
CC(=O)[C@@H]1CC[C@]2(C(=O)O)CC[C@]3(C)[C@H](CC[C@@H]4[C@@]5(C)Cc6c([nH]c7ccccc67)C(C)(C)[C@@H]5CC[C@]43C)[C@@H]12	50.1%
Nc1cc(N)nc(SCC(=O)O)n1	97.4%
O=C1NN(c2ccccc2)C(c2ccc3c(c2)OCO3)N2CCC[C@@H]12 (stereo not given in full)	91.9%
O=C(Nc1ccc(N=Cc2ccccc2O)cc1)NC1C=c2ccccc2=CC1 (stereo not given)	105%
C=C1C(=O)O[C@H]2[C@H]1CC/C(COC(=O)CCCCC(=O)OC/C1=C/CC[C@@]3(C)O[C@H]3[C@H]3OC(=O)C(=C)[C@@H]3CC1)=C\CC[C@@]1(C)O[C@@H]21	52.2%
C=C1C(=O)O[C@H]2[C@H]1CC/C(COC(=O)Nc1nc3ccccc3[nH]1)=C\CC[C@@]1(C)O[C@@H]21	69.6%
COc1cc(-c2nn(-c3ccc(Br)cc3)cc2CO)ccc1O	86.5%
